Screening data from PubChem.
An excerpt weighted towards active compounds, which were near 13% of everything screened.
LASV entry inh = blocks Lassa virus binding to or entry into cells; 1.2% of 300,000 active; Lassa virus pseudotype entry inhibition, cell reporter; Potency, µM (titrated, usually from 37.9 µM), hits mostly inhibitors; calls by dose curve; tested in HEK293 cells; also: nearly all actives have a fitted effect of over 50% in size
HCV inhibitor = blocks hepatitis C virus; Huh7.5.1 HCVcc-Cre infection, luciferase reporter, 44 h; Potency, µM (doses to about 41.8 µM), hits mostly inhibitors; 3.4% of 340,000 active; AID 651820; active = well fitted inhibition curve with a large enough effect; inconclusive = small, poorly fitted or top-dose-only effect, or another doubt; inactive = no such curve, though single readings can be large or run the other way
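1,000 cells/well; 4 h culture; + compound; + HCVcc-Cre (~0.5 moi); 44 h; luciferase substrate, RT 15 min; read 15 sec.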
Marburg entry inh = inhibitors of Marburg virus binding or cell entry. Marburg virus pseudotyped entry inhibition, cell reporter. Potency, µM (series often up to 37.8 µM), actives largely listed as inhibitors. 1.8% of 300,000 active; calls by dose curve; tested in HEK293 cells
CHX counter = counter-screen hit for Shiga toxin inhibitors, cycloheximide. cell reporter, cycloheximide protein synthesis inhibition counterscreen. max response, %. 12% of 300,000 active. AID 2314; in the data active = max response mostly above about 13%, no sharp cut-off; inactive = mostly below about 14%; also: read at 38.3 µM for the half of the compounds with a filed dose
Shiga inhibitor = blocks Shiga toxin action in Vero cells; Vero cells, Shiga toxin protein synthesis inhibition reporter; inhibition, % at 38.7 µM; 9.2% of 290,000 active; AID 2315; in the data active = inhibition mostly above about 28%, no sharp cut-off; inactive = mostly below about 43%
FMDV antiviral = foot and mouth disease virus antiviral activity. FMDV antiviral cell-based qHTS. Potency, µM (doses to about 57.9 µM), hits mostly inhibitors. 1.2% of 410,000 active. AID 1159524; calls by dose curve; tested in HEK293T cells; also: read-out not given here; nearly all actives have a fitted effect of over 45% in size
Of the large screens only hits and unclear results are named; the others gave an inactive call.

CCC1CCCCN1C(=O)c1cc(-c2ccc(Cl)c(Cl)c2)on1 (centres undefined)	CHX counter 39.1, Shiga inhibitor 93.9
O=C(/C=C/c1cccc(Cl)c1)c1nc2ccccc2[nH]1	LASV entry inh inconclusive, HCV inhibitor inconclusive, Marburg entry inh inconclusive, CHX counter 14, FMDV antiviral inconclusive
CC1(C)NC(=O)N(CCOCCOc2cccc(Oc3ccccc3)c2)C1=O	LASV entry inh inconclusive, FMDV antiviral inconclusive
Cc1c(NS(=O)(=O)N2CCCC2)c(=O)n(-c2ccccc2)n1C	none
CCc1ccc(-n2c(=O)c3cccnc3n2CC(=O)NCc2ccc(F)cc2)cc1	none (no result: HCV inhibitor, Marburg entry inh, CHX counter, Shiga inhibitor)
NS(=O)(=O)c1ccc(CCNCc2cccnc2)cc1	none (no result: LASV entry inh, Marburg entry inh)
Nc1nc(N)c2cc(Sc3ccc(Cl)cc3)ccc2n1	none (no result: LASV entry inh, HCV inhibitor, Marburg entry inh, CHX counter, Shiga inhibitor)
CCOc1cccc(/C=N/N=C/c2cccc(OCC)c2O)c1O	none
CC[C@]12c3[nH]c4cc(CCC(=O)N(C)C)ccc4c3CCN1C(=O)[C@@H](CC(=O)NCCCOC)C[C@@H]2C(=O)N1CCN(C(=O)C2CC2)CC1	none (no result: LASV entry inh, Marburg entry inh, CHX counter, Shiga inhibitor)
S=C(Nc1ccc(Cl)cc1)c1nc2ccccc2[nH]1	LASV entry inh inconclusive, HCV inhibitor 11.2µM, Marburg entry inh inconclusive, CHX counter 59.3, Shiga inhibitor 65.9
Cc1cc(C)nc(N2CCN(C(=O)CCC(=O)Nc3nnc(CC(C)C)s3)CC2)n1	none
CC1=C(Cl)C2=NS(=O)(=O)CCN2C=C1Cl	HCV inhibitor inconclusive
O[C@@H]1COC(Nc2ccc(N=Nc3ccccc3)cc2)C[C@@H]1O (some centres undefined)	CHX counter 61.9, Shiga inhibitor 94.9
CCCS(=O)(=O)NCc1cn2cccc(C)c2n1	none (no result: FMDV antiviral)
N#Cc1cc2c(nc1SCC(=O)O)CCCC2	none
COc1ccc(NC(=O)c2c(NCc3cccs3)sc3c2CCCC3)c(OC)c1	LASV entry inh inconclusive (no result: HCV inhibitor, Marburg entry inh, CHX counter, Shiga inhibitor)
N#Cc1ccc(OCC(O)CN2CCN(C(c3ccccc3)c3ccccc3)CC2)cc1 (centres undefined)	HCV inhibitor inconclusive, Marburg entry inh inconclusive
Cc1nn(-c2ccc(Cl)cc2)c2sc(C(=O)N3CCN(c4ccccn4)CC3)cc12	HCV inhibitor inconclusive
CCC(=O)c1ccccc1OCCCN1C(=O)NC(C)(C)C1=O	none
COC(C(=O)NNC(=O)Cc1ccc(Cl)cc1)c1ccccc1 (centres undefined)	none
O=C(NCCCNC(=O)c1ccco1)c1ccc(Cl)cc1	Marburg entry inh inconclusive, CHX counter 32, Shiga inhibitor 86 (no result: LASV entry inh)
Cc1ccc(SCC(=O)NCCC2=CCCCC2)cc1	Marburg entry inh inconclusive, CHX counter 38, Shiga inhibitor 38
Cc1ccc(S(=O)(=O)N2CCOCC2)cc1NC(=O)CNCc1ccccc1Cl	LASV entry inh inconclusive, Marburg entry inh inconclusive, FMDV antiviral inconclusive (no result: CHX counter, Shiga inhibitor)
CCOC(=O)c1c(C)c(/C=N/Nc2ccccc2)n(C)c1C	CHX counter 13.1
CCN(CC)S(=O)(=O)c1ccc(N2CCCCC2)c(NC(=O)/C=C/c2cc(OC)c(OC)c(OC)c2)c1	LASV entry inh inconclusive, HCV inhibitor inconclusive
O=C(CNS(=O)(=O)c1ccccc1)NCc1cccnc1	none
Cc1ccc(CN2CC(C(=O)Nc3ccc(C)c(S(=O)(=O)N4CCCCC4)c3)CC2=O)cc1 (centres undefined)	LASV entry inh inconclusive, HCV inhibitor inconclusive, Marburg entry inh inconclusive (no result: CHX counter, Shiga inhibitor)
COC(=O)Cn1c(=O)cnc2ccccc21	none
COC(=O)Cn1ncc2c(C)n(Cc3ccccc3)c(C)c2c1=O	CHX counter 39, Shiga inhibitor 74 (no result: LASV entry inh, Marburg entry inh)
Cc1ccccc1Nc1c(-c2ccc(N3CCOCC3)cc2)nc2cnccn12	Marburg entry inh inconclusive, CHX counter 24.9
Cn1cnc([N+](=O)[O-])c1NC(C)(C)C	none
Cc1ccc(C(=O)Cn2nnc3ccccc32)cc1C	LASV entry inh inconclusive, Marburg entry inh inconclusive, CHX counter 69, Shiga inhibitor 140 (no result: FMDV antiviral)
COc1ccc(/C=N/Nc2ccccn2)cc1OC	Marburg entry inh inconclusive, CHX counter 54, Shiga inhibitor 94
N/C(=N\OC(=O)c1ccncc1)c1cccc([N+](=O)[O-])c1	LASV entry inh inconclusive, HCV inhibitor inconclusive, Marburg entry inh inconclusive, CHX counter 26.9 (no result: Shiga inhibitor)
Cc1sc2ncnc(Sc3ccccc3C(=O)Nc3ccc(Br)cc3)c2c1C	HCV inhibitor 5.62µM, CHX counter 28.8, Shiga inhibitor 51.3
CN(C)c1c(F)cc(C(=O)NCc2ccccc2)cc1F	CHX counter 20 (no result: LASV entry inh, Marburg entry inh)
COc1ccc(Cn2c(=O)[nH]c3cc(C(=O)N4CCN(c5ccccc5OC)CC4)ccc3c2=O)cc1	LASV entry inh inconclusive, HCV inhibitor 10µM, Marburg entry inh inconclusive, FMDV antiviral 18µM
Cc1cccc(-n2ncc3c(N4CCN(c5ccccc5)CC4)ncnc32)c1	FMDV antiviral inconclusive (no result: HCV inhibitor, Marburg entry inh, CHX counter, Shiga inhibitor)
CCOC(=O)N1CCc2cc(OC)c(OC)c3c2c1cc1cc(OC)c(OC)cc13	LASV entry inh inconclusive, HCV inhibitor inconclusive, Marburg entry inh 7.94µM, FMDV antiviral inconclusive (no result: CHX counter, Shiga inhibitor)
CCN1CCc2c(sc(NC(=O)c3ccc(S(=O)(=O)N4CCOCC4)cc3)c2C(=O)OC)C1	LASV entry inh inconclusive, HCV inhibitor inconclusive, Marburg entry inh 10µM
COc1ccc(-c2cc(C(=O)NCc3ccccc3)no2)cc1OC	none
Cc1ccc(CNC(=O)CNC(=S)N(Cc2ccccc2)Cc2ccccc2F)cc1	LASV entry inh inconclusive, HCV inhibitor inconclusive, Marburg entry inh inconclusive
CN1CCN(c2ccccc2NC(=S)NC(=O)c2cc3ccccc3o2)CC1	none
COc1cc(C2=NOC(C(=O)Nc3ccc4c(c3)OCO4)C2)cc(OC)c1OC (centres undefined)	CHX counter 18 (no result: LASV entry inh, Marburg entry inh)
N#CC1=C(N)Oc2cc(O)ccc2C1c1ccc2c(c1)OCO2 (centres undefined)	none
Cn1nc(C(=O)OCc2ccccc2F)c2ccccc2c1=O	Shiga inhibitor 35 (no result: LASV entry inh)
COc1ccc(CCNC(=O)CSCC(=O)Nc2cc(S(C)(=O)=O)ccc2Cl)cc1	none (no result: LASV entry inh, Marburg entry inh, CHX counter, Shiga inhibitor)
O=C(c1cc2sccc2n1Cc1ccc(F)cc1)N1CCN(c2nc3ccccc3s2)CC1	HCV inhibitor 3.16µM, Marburg entry inh 3.55µM, FMDV antiviral inconclusive
CCCCNc1c2c3c(cccc3n(C)c1=O)C(=O)c1ccccc1-2	HCV inhibitor inconclusive, Marburg entry inh inconclusive, FMDV antiviral 32µM
O=C(O)CCCN(Cc1cccc(Br)c1)S(=O)(=O)c1ccc(Br)cc1	none
Cc1nn(-c2ccccc2)c2nc(-c3ccncc3)cc(C(=O)NCc3ccco3)c12	HCV inhibitor inconclusive, Marburg entry inh inconclusive
Cc1ccc2oc(-c3cc(NC(=O)CC(C)C)ccc3Cl)nc2c1	none (no result: HCV inhibitor, CHX counter, Shiga inhibitor)
Cc1ccc(C)c(C(=O)N(Cc2nc(-c3ccc(Cl)cc3)no2)C(C)C)c1	HCV inhibitor 10µM, FMDV antiviral inconclusive (no result: LASV entry inh, Marburg entry inh)
COc1cccc(-c2ccc(SCC(=O)N3CCOCC3)nn2)c1	none (no result: LASV entry inh)
NC(=O)c1c(NC(=O)c2ccncc2)sc2c1CCCCCC2	HCV inhibitor inconclusive, Marburg entry inh inconclusive, CHX counter 11.6
Cc1ccc(NC(=O)[C@H](NC(=O)[C@@H]2Cc3ccccc3CN2)c2ccccc2)cc1	CHX counter 25, Shiga inhibitor 45 (no result: LASV entry inh, Marburg entry inh)
O=C(CSc1ccc(Cl)cc1)N1CCOCC1	CHX counter 29, Shiga inhibitor 68
